Where “and” joins values, the source holds several entries; their conditions need not be identical. Equal values may be shown once. More than one record can exist for a structure, and the calls need not agree. Calls of active or inactive are those of the source. Rule for the calls: active = hit-call score of the fitted dose curve at least 0.9, where 1 is the maximum; inactive = score below 0.9.

By AC50 is commonly meant the midpoint of the concentration-response curve, whichever way the signal moves.

A short description of the assay: ATG_CRE_CIS: Attagene CIS-FACTORIAL HepG2 Assay for human cAMP Responsive Element (CRE) binding protein 3 (AID 2282926). The settings on record: HepG2 CRE cis-reporter, Attagene multiplexed mRNA; actives raise or lower the signal. On the procedure: ATG_CIS is a cell-based, multiplexed-readout assay that uses HepG2, a human liver cell line, with measurements taken at 24 hours after chemical dosing in a 24-well plate.ATG_CRE_CIS is one of 52 assay component(s) measured or calculated from the ATG_CIS assay. It is designed to make measurements of mRNA induction, a form of inducible reporter, as detected with fluorescence intensity signals by Reverse transcription polymerase chain reaction (RT-PCR) and Capillary electrophoresis technology.Data from the assay component ATG_CRE_CIS was analyzed into 1 assay endpoint. This assay endpoint, ATG_CRE_CIS, was analyzed with bidirectional fitting relative to DMSO as the negative control and baseline of activity. Using a type of inducible reporter, measures of mRNA for gain or loss-of-signal activity can be used to understand the reporter gene at the transcription factor-level as they relate to the gene CREB3. Furthermore, this assay endpoint can be referred to as a primary readout, because this assay has produced multiple assay endpoints where this one serves a reporter gene function. To generalize the intended target to other relatable targets, this assay endpoint is annotated to the dna binding intended target family, where the subfamily is basic leucine zipper.
Human liver HepG2 cells are transiently transfected with multiple reporter transcription units (MRTUs) in 6-well plates using FuGene 6 reagent (Roche; 3 ml FuGene/1 mg DNA). The MRTU constructs are regulated by a cis-regulating element (promoter). […] A major difference between the CIS and TRANS system is that in CIS activities of endogenous TFs are measured, whereas the TRANS assay evaluates changes in activities of exogenous, chimeric NR-Gal4 proteins. […] At the end of 24 hour incubation, total RNA was isolated using TriZol reagent (Invitrogen). The isolated RNA is then reverse-transcribed using oligo(dT) primer and Mo-MLV reverse transcriptase (Invitrogen) with DNAse I (Ambion) treatment for 30 min. The one-tenth of the produced cDNA was amplified by PCR using Taq DNA polymerase (Invitrogen) and two reporter sequence-specific primers. The PCR products were fluorescently labeled by primer extension with 6-arboxyfluorescein (6-FAM) 5'-labeled reporter sequence-specific primer (2 min at 95 C, 20 s at 68 C and 10 min at 72 C) and these products were digested with 5U of HpaI (New England Biolabs) for 2h at 37 C. The fragments were purified using Qiaquick PCR columns (Qiagen), analyzed on an ABI 3130xL genetic analyzer (Applied Biosystems) with peak positions identified by using a set of X-rhodamine (ROX)-labeled MapMarker1000 molecular weight standards (BioVentures). The raw capillary electrophoresis data was processed using Attagraph software (Attagene).
On to `CCc1ccccc1O`, for which the call was inactive.

For the molecule `CC1CCC(CO)CC1` (stereo not given), the molecule was classed as inactive.

Consider `CCC(C)c1ccccc1O` (stereo not given), for which the call was inactive.

Regarding `CCc1cccc(CC)c1NC(=O)C(=O)O`, the outcome was inactive.

For the molecule `CC1=CC(=O)c2ccccc2C1=O`, the molecule was called inactive.

Turning to `Oc1ccc(Cc2ccccc2O)cc1`, the result was inactive.

Take `COc1cc([N+](=O)[O-])ccc1N`: the molecule was called inactive.

On to `C/C=C/C(=O)C1=C(C)CCCC1(C)C`, for which the AC50 was 34.4 µM (active).

On to `O=C(CC(=O)C(F)(F)C(F)(F)C(F)(F)F)c1cccs1`, for which the concentration at half-maximal activity (AC50) is 44.6 µM (active) and 67.1 µM (active).

As to `Oc1c(Cl)ccc(Cl)c1Cl`, the outcome was inactive.

As for `O=C1OC2(c3ccccc31)c1cc(I)c(O)c(I)c1Oc1c2cc(I)c(O)c1I`, the outcome was inactive.

As for `O=C1OC(=O)C(F)(F)C1(F)F`, the outcome was inactive.

For the molecule `O=C(NO)c1ccccc1`, the outcome was inactive and the concentration at half-maximal activity (AC50) was 8.57 µM (active).

For `CCC(=O)O`, the outcome was inactive.

Regarding `Cc1cc(C(C)(C)C)c(O)c(C(C)(C)C)c1`, the outcome was inactive.

In the case of `CCN(CCC#N)c1ccccc1`, the outcome was inactive.

`CC(C)(C)C1CCCCC1O` (stereo not given): the molecule was classed as inactive.

On to `O=C1c2ccc(O)c(O)c2C(=O)c2c(O)ccc(O)c21`, for which the molecule was called inactive.

On to `CC(C)[C@@H]1CC[C@@H](C)C[C@H]1O`, for which the molecule was called inactive.

Turning to `CC(C)C=O`, the molecule was called inactive.

For `Cc1ccc(S(=O)(=O)O)cc1`, the result was inactive.

Turning to `FC(F)=C(F)C(F)(F)C(F)(F)C(F)(F)C(F)F`, the result was inactive.

Regarding `CCCCCCCCCCCCCCCCCC[N+](C)(C)Cc1ccccc1`, the molecule was called inactive.

With `CN(C)c1ccc(C(=C2C=CC(=[N+](C)C)C=C2)c2ccccc2)cc1`, the molecule was called inactive and the half-maximal activity concentration (AC50) was 2.56 µM (active).

`Cc1ccc(C)c(S(=O)(=O)O)c1`: the result was inactive.

With `CCCCCCCC(OC)OC`, the molecule was classed as inactive.

As to `CC(O)COc1ccccc1` (stereo not given), the molecule was classed as inactive.

On to `Cc1ccc(N=Nc2c(O)ccc3ccccc23)c(C)c1`, for which the result was inactive.

Turning to `C[N+](C)(CCCNS(=O)(=O)CCC(F)(F)C(F)(F)C(F)(F)C(F)(F)C(F)(F)C(F)(F)F)CC(=O)[O-]`, the molecule was called inactive.

For `CCCCCCCCCCCCCCC`, the molecule was classed as inactive.

Consider `COc1ccc(C#N)cc1`, for which the molecule was called inactive.

Turning to `Clc1ccc(Nc2nnc(Cc3ccncc3)c3ccccc23)cc1`, the molecule was called inactive.

As for `COC(=O)C(F)(F)C(F)(F)C(F)(F)F`, the molecule was called inactive.

Take `Cc1cc(C(=C2C=CC(=Nc3ccc(S(=O)(=O)O)cc3)C=C2)c2ccc(Nc3ccc(S(=O)(=O)O)cc3)cc2)cc(S(=O)(=O)O)c1N`: the result was inactive.

As for `CC(C)(c1ccc(Oc2ccc(N)cc2)cc1)c1ccc(Oc2ccc(N)cc2)cc1`, the call was inactive.

As for `COCN(COC)c1nc(N(COC)COC)nc(N(COC)COC)n1`, the outcome was inactive.

For the molecule `NNc1nc(-c2ccc([N+](=O)[O-])cc2)cs1`, the molecule was called inactive.

Consider `O=c1cc(-c2ccccc2)oc2ccc3ccccc3c12`, for which the outcome was inactive.

The values above are taken from PubChem BioAssay (EPA / NIEHS).
